# Most compounds without a hit are left out; they make up all but 1.4% or so of the library.
# BRCA1 expr act = BRCA1 expression activation | hit rate 1.1% among 380,000 | MCF7-BRCA1-FFLuc reporter, luminescence, 48 h; response scale: scaled: vehicle 0%, 10 µM genistein 100% | Potency, µM (doses to about 46.1 µM), without a hit: top-dose activation, hits mostly activators; also: nearly all actives have a fitted effect of over 80% in size
#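 Compounds are tested at multiple concentrations on MCF7 BRCA1-luciferase reporter cells seeded at 2000 per well; after 48 h, a single luminescence end-point is taken and curves fitted to the normalized data.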
# EPAC1 agonist = EPAC1 (human) agonism; O95398; EPAC1 agonist qHTS, biochemical assay; response scale: 100% = response to 6.5 mM cAMP; Potency, µM (doses to about 154 µM), inactives show at the top dose activation, usual class: activators; hit rate 0.073% among 360,000; also: nearly all actives have a fitted effect of over 60% in size
#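 Normalized to 6.5 mM cAMP, activity reflects EPAC1-catalysed release of BODIPY-GDP from Rap1B, followed kinetically over 30 min at 480 nm excitation, 540 nm emission. Reaction contained 100 nM EPAC1, 250 nM Rap1B-BODIPY-GDP, 50 uM GDP.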
# EPAC1 antagonist = antagonists of human EPAC1 | O95398 | EPAC1 GEF assay, Rap1b-BODIPY-GDP exchange fluorescence | Potency, µM (titrated, usually from 115 µM), for the others: top-dose activity change, negative = inhibition, hits mostly inhibitors | hit rate 0.14% among 360,000 | AID 720709;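 also: plate controls were vehicle for no effect and positive control for full effect; nearly all actives have a fitted effect of over 50% in size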
# EPAC2 agonist = activates human EPAC2 exchange factor. AID 720711. EPAC2 activation, biochemical qHTS; response scale: 100% = 6.5 mM cAMP response. Potency, µM (highest dose often 154 µM), inactives show at the top dose activation, most hits filed as activators. Q8WZA2. hit rate 0.079% among 360,000; also: nearly all actives have a fitted effect of over 50% in size
#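 Exchange assay: 100 nM EPAC2 with 250 nM Rap1B-BODIPY-GDP and 50 uM GDP. Fluorescence (ex 480/em 540 nm) read every 5 min for 30 min at room temperature. Data normalized to 6.5 mM cAMP as agonist control.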
# USP1 inh = USP1/UAF1 (human) deubiquitinase inhibition; Potency, µM (doses to about 57.1 µM), for inactives: top-dose activity change, negative = inhibition, usual class: inhibitors; hit rate 0.23% among 390,000; recombinant USP1/UAF1, Ub-Rhodamine cleavage fluorescence; O94782; AID 743255; also: % is scaled to controls: 0 for no effect and ±100 for the full control effect; nearly all actives have a fitted effect of over 60% in size
#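 Step one: compound is pinned into 1nM USP1/UAF1 in HEPES pH 7.8 buffer with TCEP. Step two: 15 min room-temperature incubation. Step three: Ub-Rho (150nM final) starts cleavage, tracked by fluorescence over six one-minute reads.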
# EPAC2 antag = blocks human EPAC2 exchange factor; EPAC2 GEF exchange of Rap1B-BODIPY-GDP, fluorescence; Potency, µM (doses to about 114 µM), inactives show at the highest dose activity, negative = inhibition, hits mostly inhibitors; hit rate 0.18% among 360,000; AID 720708; also: % is scaled to controls: 0 for no effect and ±100 for the full control effect; nearly all actives have a fitted effect of over 45% in size
# * = called active by the depositor; ? = inconclusive; . = not tested or not shown. Calls follow the shape of the dose curve; as a rule, active = well fitted curve in the direction sought with a large enough effect; inconclusive = small, poorly fitted or top-dose-only effect, or another doubt; inactive = no such curve, though single readings can be large; an effect the other way counts as inactive or inconclusive. Potency is read from the fitted curve at half-maximal effect.
SMILES,BRCA1 expr act,EPAC1 agonist,EPAC1 antagonist,EPAC2 agonist,USP1 inh,EPAC2 antag
O=C1NC(=O)N(Cc2ccccc2)C(=O)/C1=C\C=C\c1ccco1,-72.6%,9.4%,56.2µM*,2.7%,-4.5%,0.1%
CN1C[C@H](C(=O)NC2(C)OC3(O)[C@@H]4CCCN4C(=O)[C@H](Cc4ccccc4)N3C2=O)CC2c3cccc4[nH]cc(c34)C[C@H]21 (some centres not stated),-10.6%,-3.4%,-6.1%,7.7%,-14.9%,-8.9%
O=C1C(=O)c2cccc3cccc1c23,-65.0%,-6.1%,13.8%,1.0%,-13.8%,-3.0%
C[C@]12CC[C@H](O)C[C@H]1CCC1C2CC[C@]2(C)[C@@H](c3ccc(=O)oc3)C[C@H]3O[C@]132 (some centres not stated),-49.4%,.,.,.,.,.
Cc1ccc(N2C(=O)NC(=O)/C(=C\C=C\c3ccco3)C2=O)cc1C,-62.7%,-13.7%,56.2µM*,8.7%,-2.4%,6.1%
O=C(Nc1ccc(Br)cc1C(=O)O)c1ccc2c(c1)C(=O)N(Cc1ccccc1)C2=O,-10.7%,13.1%,?,-0.2%,-26.9%,-0.1%

# Assay outcomes as filed in PubChem BioAssay.
